# KCNQ2 pot: enhances the rat KCNQ2 potassium channel | O88943 | CHO-K1 KCNQ2, FluxOR thallium flux fluorescence; active compounds read high | B-score at 10 µM | actives 0.54% (n = 310,000);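 active = fluorescence ratio B-score at least 3 SD of library B-scores, with initial fluorescence B-score within 3 of them, cut at about 5.3 in these data; same plate scores as AID 2156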;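 note: B-score of peak minus minimum over baseline fluorescence ratio after K+ and Tl+ stimulus; positive B-score means potentiation of KCNQ2 with more thallium influx and brighter signal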
# Target sequence (O88943 whole entry, looked up): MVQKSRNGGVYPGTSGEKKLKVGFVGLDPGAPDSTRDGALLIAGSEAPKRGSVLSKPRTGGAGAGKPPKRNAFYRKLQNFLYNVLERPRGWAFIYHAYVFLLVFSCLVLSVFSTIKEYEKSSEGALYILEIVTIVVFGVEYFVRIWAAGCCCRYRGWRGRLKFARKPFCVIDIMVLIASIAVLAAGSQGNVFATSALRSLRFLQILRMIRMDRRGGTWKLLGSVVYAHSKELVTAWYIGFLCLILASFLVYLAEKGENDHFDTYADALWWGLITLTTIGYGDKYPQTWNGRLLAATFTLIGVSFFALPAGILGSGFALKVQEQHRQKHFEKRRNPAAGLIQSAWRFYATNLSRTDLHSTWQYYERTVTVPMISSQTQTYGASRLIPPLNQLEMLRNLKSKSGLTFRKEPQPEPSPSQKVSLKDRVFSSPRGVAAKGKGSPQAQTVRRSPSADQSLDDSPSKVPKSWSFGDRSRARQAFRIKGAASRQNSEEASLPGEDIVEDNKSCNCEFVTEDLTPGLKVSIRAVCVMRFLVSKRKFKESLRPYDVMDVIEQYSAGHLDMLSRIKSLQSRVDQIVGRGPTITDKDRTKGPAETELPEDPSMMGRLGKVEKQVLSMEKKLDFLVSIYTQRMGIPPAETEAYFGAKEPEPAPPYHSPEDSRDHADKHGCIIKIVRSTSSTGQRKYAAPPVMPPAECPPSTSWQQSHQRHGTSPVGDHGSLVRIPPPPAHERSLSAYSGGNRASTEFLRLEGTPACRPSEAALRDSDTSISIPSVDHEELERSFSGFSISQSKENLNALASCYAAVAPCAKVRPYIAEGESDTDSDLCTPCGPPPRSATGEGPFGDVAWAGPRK
# KCNQ2 block: inhibitors of rat KCNQ2 potassium channel | CHO-K1 KCNQ2, FluxOR thallium flux, 20 min; active compounds read low | B-score at 10 µM | actives 1.1% (n = 310,000);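 active = fluorescence ratio B-score at most minus 3 library SDs, with starting brightness B-score within 2 library SDs, cut at about -5.5 in these data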
# * = called active by the depositor; i = inactive; nt = not tested or not shown. Hits are enriched below; roughly 1.6% of the tested compounds scored in any of these assays.
SMILES,KCNQ2 pot,KCNQ2 block
CCOc1ccc(C2/C(=C(\O)c3ccc4c(c3)OCCO4)C(=O)C(=O)N2CCN2CCOCC2)cc1OCC (configuration not stated),0.63,i
Cc1nn(C(C)C(=O)NCCCN(Cc2ccccc2)C(C)C)c(=O)c2c1sc1ccccc12 (configuration not stated),0.8,i
COc1cccc(OCC(O)CN(CCO)Cc2ccccc2)c1 (configuration not stated),nt,i
O=C(NCCc1ccc(Cl)cc1)c1cc(-c2ccccn2)nc2ccccc12,-6.53,-6.53*
CC(C)c1ccc(C2c3[nH]c4ccccc4c3C[C@H]3C(=O)N(c4ccccc4C(=O)N4CCC(C(=O)O)CC4)C(=O)N23)cc1 (some centres not stated),1.42,i
COc1ccc(NC(=O)CSc2nnc(-c3cnccn3)n2C)cc1OC,1.07,i
Cc1ccccc1OCC1Cn2c(nc3c2c(=O)n(C)c(=O)n3C)O1 (configuration not stated),nt,i
Cc1cccc(NC(=O)C2Cc3ccccc3CN2C(=O)OCc2ccccc2)c1C (configuration not stated),nt,i
O=C1c2ccccc2C(=O)C12OC(c1ccccc1)C1(C(=O)c3ccccc3C1=O)C2c1cccc([N+](=O)[O-])c1 (configuration not stated),nt,i
Oc1ccc(Cl)cc1C1=NNC(c2cccs2)C1 (configuration not stated),12.5*,i
Cc1ccc(C)c(N2CCN(S(=O)(=O)c3cc4c(cc3C)NC(=O)CO4)CC2)c1,nt,i
CCCCN(C(=O)/C=C/c1ccccc1)C1CCS(=O)(=O)C1 (configuration not stated),0.07,i
Cc1sc2nc3c(C(=O)N4CCCC4)cc(C(=O)c4ccccc4O)cn3c(=O)c2c1C,-7.1,-7.1*
CCN(CCO)c1ccc(NC(=S)Nc2cccc(S(=O)(=O)N(C)C)c2)cc1,-6.73,-6.73*
Cc1ccccc1NC(=O)OCCN1CCN(Cc2ccccc2)CCC1=O,-6.35,-6.35*
COc1ccc(C(CNC(=O)c2oc3ccc(C)cc3c2C)N2CCCCC2)cc1 (configuration not stated),nt,i
COc1ccccc1C(=O)NC(CCSC)C(=O)NC1CCCCCC1 (configuration not stated),nt,i
CC(C)(C)NC(=O)COC(=O)C1c2ccccc2Oc2ccccc21,-5.65,-5.65*
COc1cccc(NC(=O)CN(C)C(=O)c2cc(-c3ccco3)nc3ccccc23)c1,nt,i
CCNCCC(CCC(C)C)c1ccc2c(c1)OCO2 (configuration not stated),0.75,i
NC(=O)NC(=O)COC(=O)CC12CC3CC(CC(C3)C1)C2,1.46,i
COCn1c(-c2cccc(Br)c2)nc2ccccc21,-5.9,-5.9*
CCN(Cc1ccncc1)C(=O)c1cc(Br)cc(Br)c1O,1.43,i
Cc1ccccc1-c1nc(CN2CCCC(C(=O)NCc3cccnc3)C2)c(C)o1 (configuration not stated),9.04*,i
COc1ccccc1OCCNC(=O)c1ccc2c(c1)OCCO2,6.67*,i
SMILES,KCNQ2 pot,KCNQ2 block
Cc1nn2c(N3CCN(C(=O)c4ccco4)CC3)cc(C(C)(C)C)nc2c1-c1ccccc1,-6.51,-6.51*
Cc1ccc(N2C(=O)[C@@H]3[C@H](C2=O)C2c4ccccc4C=CN2[C@@H]3C(=O)c2ccco2)c(C)c1 (some centres not stated),-6.39,-6.39*
O=C(NCc1ccco1)C(=O)c1cn(CC(=O)N2CCCCC2)c2ccccc12,nt,i
CC(C)(C)NC(=O)COc1ccc2oc3c(c2c1)CCCC3,nt,i
CNC(=S)Nc1cc(C)ccc1OC(F)F,0.03,i
CC(C)(O)c1ccccc1CC[C@@H](SCC1(CC(=O)O)CC1)c1cccc(/C=C/c2ccc3ccc(Cl)cc3n2)c1,-6.41,-6.41*
O=C(N/N=C/c1sc(N2CCOCC2)nc1-c1ccccc1)c1ccccc1F,nt,i
CC(C)(C)n1nnnc1C(c1cccnc1)N(Cc1ccccc1)Cc1cccs1 (configuration not stated),nt,i
CCC/C=C(\CCC)C(NC(=O)c1ccc(C(F)(F)F)cc1)c1ccccc1 (configuration not stated),-6.56,-6.56*
CCN(CC)Cc1c(O)ccc2cc(-c3nc4ccccc4n3C)c(=O)oc12,nt,i
Cc1oc(-c2ccccc2Cl)nc1CS(=O)CC(=O)NCc1ccccc1Cl (configuration not stated),nt,i
Cc1ccc(C)c(S(=O)(=O)N2CCN(C(C)C(=O)Nc3ccccc3-c3ccccc3)CC2)c1 (configuration not stated),-5.83,-5.83*
CCCCCCCCC(=O)O,0.64,i
C/C(=N\Nc1nc2ccccc2[nH]1)c1ccc(Cl)s1,13.4*,i
S=c1nc[nH]c2c1sc1nc(-c3ccccc3)c3c(c12)CCCC3,15.7*,i
CC(C)(C)OC(=O)N1CCC[C@H]1c1nnc(SC/C=C/c2ccccc2)o1,nt,i
Cc1ncc(C[n+]2csc(CCOC(=O)CC34CC5CC(CC(C5)C3)C4)c2C)c(N)n1,nt,i
Cc1cccc(C=Nc2ccc3c4c(cccc24)CC3)c1O,nt,i
CC1CC(C)CN(C(=O)c2cc(-c3ccccn3)nc3ccccc23)C1 (configuration not stated),nt,i
CCCCCCCCCCCC1=C(O)C(=O)C=C(O)C1=O,0.01,i
CCCOc1ccccc1NC(=O)c1c(-c2ccccc2)noc1C,-6.06,-6.06*
COc1ccc(NC(=O)c2c(NC(=O)CNCc3ccco3)sc3c2CCC3)cc1,nt,i
COc1ccc(C(=O)Nn2c(C)nc3ccccc3c2=O)c(OC)c1,nt,i
CC1Cc2ccccc2N1C(=S)NC(=O)c1ccco1 (configuration not stated),3.12,i
FC(F)(F)COc1ccc(-c2nnc(SCc3ccccc3)o2)cn1,nt,i
SMILES,KCNQ2 pot,KCNQ2 block
CC(C)(C)OC(=O)N1CCC[C@H]1c1nnc(SCc2c(Cl)cccc2Cl)o1,nt,i
Cc1ccccc1Nc1nc(N)nc(CSCC(=O)Nc2cccc(Br)c2)n1,27.2*,i
COCCC(=O)N1CCC(n2nccc2NC(=O)CCc2ccccc2)CC1,nt,i
COc1ccccc1NC(=O)N1CCCC(c2nc3c(nnn3Cc3ccc(C)cc3)c(=O)[nH]2)C1 (configuration not stated),-6.24,-6.24*
CC(NC(=O)Cn1cccc1)c1ccccc1 (configuration not stated),0.65,i
CCCCCNC(=O)c1ccc2c(=O)[nH]c3c(C(=O)NCC4CCCO4)sc(=S)n3c2c1 (configuration not stated),-5.67,-5.67*
COc1ccc(CC(=O)NNC(=O)COc2ccc(Br)cc2C)cc1OC,nt,i
Cn1c(CSc2ncccn2)nnc1SCC(=O)N1CCCCCC1,0.82,i
Cc1ccc(-c2cc(C(=O)NCc3ccccn3)c3ccccc3n2)cc1C,-6.1,-6.1*
O=C(N/N=C/c1ccoc1)c1ccccc1F,0.12,i
CCCCNc1c(-c2ccc(SC(C)CC)cc2)nc2ccccn12 (configuration not stated),-7.08,-7.08*
COc1ccccc1CNC(=O)c1cc(-c2ccccc2)nn1CC1CC(c2cccnc2)=NO1 (configuration not stated),-6.06,-6.06*
CC(=O)c1ccc(N(C(=O)Cc2c[nH]c3ccccc23)C(C(=O)NC2CCCCC2)c2cccs2)cc1 (configuration not stated),nt,i
O=C(/C=C/c1cn(-c2ccccc2)nc1-c1cccnc1)N1CCCCC1,nt,i
CCOC(=O)C1=C(C)N=c2s/c(=C\c3ccc(O)c([N+](=O)[O-])c3)c(=O)n2C1c1ccccc1OC (configuration not stated),-7.19,-7.19*
Cc1cc(C)nc(N=Nc2c(O)n(Cc3ccc(Cl)cc3)c3ccccc23)n1,-5.94,-5.94*
Cn1cc([N+](=O)[O-])c(C(=O)NC2CCCC2)n1,0.22,i
Cc1cc(C)c(OC2(c3ccccc3)OC(=O)c3ccccc32)c(C)c1 (configuration not stated),nt,i
COc1ccc(-c2cc(C(=O)NCC3CCCO3)c3ccccc3n2)cc1 (configuration not stated),0.02,i
CC(C)C1=CC2=CCC3C(C)(C(=O)O)CCCC3(C)C2CC1 (configuration not stated) (tested in a mixture with another compound),-5.84,-5.84*

# Bioassay records (PubChem BioAssay)
